Compound activity as filed in PubChem BioAssay.
Hits are enriched below; roughly 11% of the tested compounds scored in any of these assays.
AmpC inh no detg: blocks E. coli AmpC beta-lactamase in detergent-free assay; AmpC nitrocefin hydrolysis, absorbance 480 nm, 0.0001% Triton; Potency, µM (highest dose often 57.1 µM), for inactives: at the highest dose activity change, negative = inhibition, actives largely listed as inhibitors; 330,000 tested, 0.52% active;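 note: plate controls were no compound for no effect and no enzyme for full effect; nearly all actives have a fitted effect of over 20% in size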
Target sequence (P00811 whole entry, looked up): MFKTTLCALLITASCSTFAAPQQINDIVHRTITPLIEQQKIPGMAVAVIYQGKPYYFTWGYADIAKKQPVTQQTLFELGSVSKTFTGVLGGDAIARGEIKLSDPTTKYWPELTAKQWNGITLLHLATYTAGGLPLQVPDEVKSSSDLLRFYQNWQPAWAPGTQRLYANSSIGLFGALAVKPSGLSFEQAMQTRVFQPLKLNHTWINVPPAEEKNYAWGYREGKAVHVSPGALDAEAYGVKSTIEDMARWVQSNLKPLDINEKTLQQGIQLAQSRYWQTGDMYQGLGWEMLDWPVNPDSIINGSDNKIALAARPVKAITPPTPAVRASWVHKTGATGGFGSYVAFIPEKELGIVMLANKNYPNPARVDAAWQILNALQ
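20 mM phosphate pH 7.0 + 0.01% (detergent screen) or 0.0001% Triton X-100; 5.3 nM AmpC reagent; cpd preinc 15 min RT; nitrocefin (800 uM stock) to start; A480 q20 s × 4 min; Activity was normalised to no-enzyme and no-compound control wells.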
HCV inh: blocks hepatitis C virus; Huh7.5.1 HCVcc-Cre infection, luciferase reporter, 44 h; Potency, µM (highest dose often 41.8 µM), inactives show at the top dose activity change, negative = inhibition, usual class: inhibitors; 340,000 tested, 3.4% active; AID 651820
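After 44 h co-culture of compound, cells and HCVcc-Cre (~0.5 moi), substrate is added for 15 min at room temperature and luciferase measured over 15 sec. Cells were seeded at 1,000/well and pre-cultured 4 h.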
Pf growth 96h: P. falciparum growth inhibition at 96 hour, primary screen for plastid delayed-death inhibitors. P. falciparum luciferase reporter growth, 96 h. Potency, µM (series often up to 28.7 µM), inactives show at the top dose activity change, negative = inhibition, usual class: inhibitors. 320,000 tested, 6.9% active
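Readout is luminescence from an integrated firefly luciferase in P. falciparum. Red cells, 2% hematocrit and 0.05% parasitemia final, were cultured with compound through two parasite generations (96 hours) at 37 C, 5% CO2.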
Pf growth 48h: P. falciparum growth inhibition at 48 hours (one generation) | AID 504832 | Potency, µM (top dose mostly 28.7 µM), for the others: at the highest dose activity change, negative = inhibition, hits mostly inhibitors | 310,000 tested, 5.9% active | P. falciparum luciferase growth in erythrocytes, 48 h
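Cell-based growth assay: transgenic P. falciparum expressing firefly luciferase, cultured in red cells within RPMI 1640 containing 0.5% w/v Albumax, 24 mM bicarbonate and gentamycin. A drop in luciferase activity indicates inhibition.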
AmpC detergent: blocks E. coli AmpC beta-lactamase in detergent assay; Potency, µM (highest dose often 114 µM), for the others: at the top dose activity change, negative = inhibition, hits mostly inhibitors; P00811; AmpC hydrolysis of nitrocefin, absorbance 480 nm, 0.01% Triton; 370,000 tested, 0.041% active; AID 485294;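 note: 0% = no-compound wells and -100% = no-enzyme wells; nearly all actives have a fitted effect of over 25% in size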
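20 mM phosphate pH 7.0 + 0.01% (detergent screen) or 0.0001% Triton X-100; 5.3 nM AmpC reagent; cpd preinc 15 min RT; nitrocefin (800 uM stock) to start; A480 q20 s × 4 min; Activity was normalised to no-enzyme and no-compound control wells.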
AMA1 RON2 block: disrupts binding of P. falciparum AMA1 to RON2; AlphaScreen AMA1-biotinylated RON2 peptide binding; 360,000 tested, 0.2% active; Potency, µM (series often up to 58.2 µM), inactives show at the top dose activity change, negative = inhibition, hits mostly inhibitors; AID 720542;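 note: 0% = vehicle wells and -100% = peptide control; nearly all actives have a fitted effect of over 45% in size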
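AMA1 (3D7) with his tag at 25 nM final met compounds first, then biotinylated RON2 peptide at 25 nM; detection used donor plus acceptor beads, 10 µg/mL apiece, read by AlphaScreen after 30 min at room temperature.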
* marks the source's active call; other numbers are inactive results; u = inconclusive; x = no result given. Calls come from the whole dose curve; as a rule, active = well fitted curve in the direction sought with a large enough effect; inconclusive = small, poorly fitted or top-dose-only effect, or another doubt; inactive = no such curve, though single readings can be large; an effect the other way counts as inactive or inconclusive. Unless noted, % is set by controls: 0 for no effect and ±100 for the full control effect; potency is the fitted concentration of half-maximal effect.

SMILES	AmpC inh no detg	HCV inh	Pf growth 96h	Pf growth 48h	AmpC detergent	AMA1 RON2 block
Cc1cc(C)nc(N(C#N)CC(=O)c2ccccc2)n1	-11%	16µM*	x	0%	8%	0%
OC(COc1ccc(CNCCc2ccc(C(F)(F)F)cc2)cc1)CN1CCCCC1 (stereo not drawn)	42%	5µM*	10%	2.1µM*	5%	-5%
CCS(=O)(=O)c1ncc(Cl)c(C(=O)N2CCN(c3cccc(Cl)c3)CC2)n1	x	x	x	x	1%	x
Cc1cc(N2CCN(C)CC2)nc2ccc(NC(=O)CCC(=O)N3CCN(c4ccc([N+](=O)[O-])cc4)CC3)cc12	161%	11µM*	-21%	5.2µM*	-3%	-14%
O=c1[nH]c(=S)ccn1C1OC(CO)C(O)C1O (stereo not drawn)	x	30%	x	x	x	9%
CCCn1c(CCCNC(=O)c2ccccc2OC)nc2ccccc21	x	x	x	x	-4%	x
COc1ccc(CCNC(=O)CCc2c(C)c3cc4c(C)coc4cc3oc2=O)cc1	x	x	x	x	14%	x
CN1CCc2c(sc3nc(SCC(N)=O)n(-c4ccccc4)c(=O)c23)C1	-7%	u	x	u	9%	-19%
O=C(NCc1ccccc1Cl)C1CCN(S(=O)(=O)c2ccc(N3CCCC3=O)cc2)CC1	-1%	-4%	9.3µM*	u	-2%	7%
O=C(CN(c1ccc(Cl)c(C(F)(F)F)c1)S(=O)(=O)c1ccccc1)N1CCc2ccccc2C1	x	x	x	x	22%	x
Cc1c(N(CC(=O)O)S(=O)(=O)c2ccccc2)c(=O)n(-c2ccccc2)n1C	-16%	29%	4.7µM*	15%	-8%	1%
CN(Cc1ccccc1)c1cc2c(c3c1ccn3C)C1CCC2O1 (stereo not drawn)	x	x	x	x	x	14µM*
Cc1ccc(C)c(S(=O)(=O)N2CCN(C(=O)c3cc(-c4cccs4)nn3-c3ccccc3)CC2)c1	-20%	u	13µM*	7.4µM*	-15%	-7%
O=C(Nc1cccc(C(=O)N2CCCCC2)c1)C1CCCC1	x	4%	x	x	x	10%
CCCCNc1c(-c2ccc(OC)c(SC3CCCCC3)c2)nc2cnccn12	122%	u	9.3µM*	10µM*	u	3%
Cc1onc(-c2c(F)cccc2Cl)c1C(=O)NC1CCCCCC1	-33%	-5%	u	u	-7%	-1%
COc1cccc(COc2nc3c(c(=O)n(C)c(=O)n3C)n2C)c1	-5%	u	4.1µM*	23%	0%	-14%
